Screening data deposited in PubChem BioAssay by The Scripps Research Institute Molecular Screening Center.
This is a sample that favours compounds with a hit; in the whole collection about 1.1% have one here.
MOR-DOR inv ag: inverse agonists of human mu-delta opioid receptor heterodimerization. P35372+P41143. inhibition, % at 9.3 µM. AID 504357. actives 0.21% (n = 340,000). cell-based MOR-DOR heterodimer luminescence, inverse agonism; in the data active = inhibition above about 22%, passing the limit was not always enough;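 note: 0% = cells with DMSO and 100% = wells without cells with DMSO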
HTR5A ag: counter-screen for OPRM1-OPRD1 agonists: human HTR5A agonism. HTR5A agonist assay, luminescence, cell-based. P47898. activation, % at 9.3 µM. AID 504692. actives 0.61% (n = 340,000); in the data active = activation mostly above about 9.5%, no sharp cut-off; inactive = mostly below about 7.6%;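 note: 0% = cells with vehicle only and 100% = reference agonist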
Target sequence (P47898 whole entry, looked up): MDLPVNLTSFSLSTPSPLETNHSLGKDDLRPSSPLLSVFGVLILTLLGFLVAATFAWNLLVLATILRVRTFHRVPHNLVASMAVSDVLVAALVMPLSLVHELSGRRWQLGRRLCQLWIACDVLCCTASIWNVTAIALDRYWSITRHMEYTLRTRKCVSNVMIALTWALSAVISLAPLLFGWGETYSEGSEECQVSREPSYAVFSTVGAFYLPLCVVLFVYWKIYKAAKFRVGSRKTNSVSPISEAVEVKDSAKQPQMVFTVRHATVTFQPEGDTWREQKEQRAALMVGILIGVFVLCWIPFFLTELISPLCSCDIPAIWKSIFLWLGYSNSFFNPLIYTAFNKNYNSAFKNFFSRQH
OPRM1-OPRD1 ag: OPRM1-OPRD1 heterodimerization agonism. AID 504326. P35372+P41143. cells, luminescence. activation, % at 9.3 µM. actives 0.3% (n = 340,000);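 note: 0% = vehicle-treated cells and 100% = reference agonist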
HTR5A inv ag: counter-screen for OPRM1-OPRD1 inverse agonists: human HTR5A inverse agonism; P47898; HTR5A cell line, luminescence; inhibition, % at 9.3 µM; actives 0.083% (n = 340,000); AID 504634; in the data active = inhibition mostly above about 23%, no sharp cut-off; inactive = mostly below about 18%;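 note: 0% = cells with DMSO and 100% = no-cell wells with DMSO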
MOR-DOR ag conf: OPRM1-OPRD1 heterodimer agonism, confirmation | actives 45% (n = 830) | activation, % at 9.3 µM | AID 504904 | cells, MOR-DOR heterodimerization, luminescence complementation | shares compounds with OPRM1-OPRD1 ag;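 note: 0% = vehicle-treated cells and 100% = reference agonist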
HTR5A ag counter: counter-screen for OPRM1-OPRD1 agonists: human HTR5A agonism | HTR5A agonist counterscreen, cell luminescence | activation, % at 9.3 µM | shares compounds with OPRM1-OPRD1 ag | AID 504905 | actives 8% (n = 830); in the data active = activation above about 17%;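 note: 0% = vehicle-treated cells and 100% = reference agonist response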
* marks the source's active call; other numbers are inactive results. Cut-off read from the data, not from the text of the source, unless noted: active = activation above about 18%; inactive = the rest.

What do the screens show for `CC1(C)CC(=O)C(C2(O)C(=O)N(Cc3ccccc3)c3ccccc32)CO1` (centres undefined)?
MOR-DOR inv ag: 28.6; HTR5A ag: -6.9; OPRM1-OPRD1 ag: -5.8; HTR5A inv ag: 18.1

How did CCC[C@H](CN[C@@H](CNC)[C@H](C)CC)NCCc1cc(C(F)(F)F)cc(C(F)(F)F)c1 do in these assays?
MOR-DOR inv ag: -73.8; HTR5A ag: 7.3; OPRM1-OPRD1 ag: 13.7; HTR5A inv ag: -9.3

Results for CN(C)C(CNC(=O)c1oc2ccccc2c1CSc1ncn[nH]1)c1ccco1 (centres undefined) ?
MOR-DOR inv ag: -111.1; HTR5A ag: 0.7; OPRM1-OPRD1 ag: 21.2*; HTR5A inv ag: -2.0; MOR-DOR ag conf: 30.3*; HTR5A ag counter: 3.0

How did CC1(c2ccccc2)CC(C)(C)N2C(=O)C3(C(C#N)=C(N)Oc4cc(O)ccc43)c3cccc1c32 (centres undefined) do in these assays?
MOR-DOR inv ag: -106.0; HTR5A ag: 1.3; OPRM1-OPRD1 ag: 20.4*; HTR5A inv ag: -3.0; MOR-DOR ag conf: 47.4*; HTR5A ag counter: 4.3

How did COc1ccc(NS(=O)(=O)c2cccc(C(=O)NC3CCN(Cc4ccccc4)CC3)c2)cc1 do in these assays?
MOR-DOR inv ag: -4.3; HTR5A ag: 0.7; OPRM1-OPRD1 ag: 0.8; HTR5A inv ag: -6.7

How did C=CC[C@@H](CC(=O)N(CCO)Cc1ccccc1)C(=O)N[C@@H](COC(=O)[C@@H](CC=C)CC(=O)OC(C)(C)C)Cc1c[nH]c2ccccc12 do in these assays?
MOR-DOR inv ag: -131.4; HTR5A ag: 8.8; OPRM1-OPRD1 ag: 28.6*; HTR5A inv ag: -54.0; MOR-DOR ag conf: 1.7; HTR5A ag counter: -2.6

What do the screens show for `Cc1ccc(Cn2ccc(=O)c(OCc3c(Cl)cccc3Cl)c2C)cc1`?
MOR-DOR inv ag: -168.7; HTR5A ag: 2.2; OPRM1-OPRD1 ag: 28.4*; HTR5A inv ag: -14.9; MOR-DOR ag conf: -0.1; HTR5A ag counter: 24.2*

How did Cc1ccc(NC(=O)c2cc(S(=O)(=O)N3CCCCC3)c[nH]2)cc1C do in these assays?
MOR-DOR inv ag: -177.2; HTR5A ag: -2.2; OPRM1-OPRD1 ag: 29.9*; HTR5A inv ag: 6.5; MOR-DOR ag conf: 14.4; HTR5A ag counter: 8.5

What do the screens show for `CC(C)Cn1c(=O)c(C(=O)Nc2ccccc2S(N)(=O)=O)c(O)c2ccccc21`?
MOR-DOR inv ag: -11.9; HTR5A ag: 9.1; OPRM1-OPRD1 ag: 2.3; HTR5A inv ag: -4.2

What do the screens show for `CCOc1ccc(/C=N/NC(=O)CC(=O)Nc2ccc(Cl)c(Cl)c2)cc1`?
MOR-DOR inv ag: -111.6; HTR5A ag: 9.3; OPRM1-OPRD1 ag: 21.2*; HTR5A inv ag: -32.2; MOR-DOR ag conf: 16.2; HTR5A ag counter: 3.5

How did O=C(COC(=O)c1cc[n+]([O-])cc1)Nc1cc([N+](=O)[O-])ccc1Cl do in these assays?
MOR-DOR inv ag: 1.6; HTR5A ag: 2.6; OPRM1-OPRD1 ag: -0.2; HTR5A inv ag: -12.1

What do the screens show for `CC1CCCN(CCCNC(=O)C2CC(=O)N(CCc3ccccc3)C2)C1` (centres undefined)?
MOR-DOR inv ag: 12.7; HTR5A ag: 0.1; OPRM1-OPRD1 ag: -2.4; HTR5A inv ag: 17.4

How did Cn1cc(C(=O)N2CCN(c3cccc(Cl)c3)CC2)c(=O)c2cc(S(=O)(=O)N3CCOCC3)ccc21 do in these assays?
MOR-DOR inv ag: 4.4; HTR5A ag: -2.1; OPRM1-OPRD1 ag: -0.9; HTR5A inv ag: -16.1

What do the screens show for `O=C(N[C@H]1C/C=C\C[C@H](CC(=O)N(CCO)Cc2ccccc2)C(=O)N[C@H](Cc2c[nH]c3ccccc23)COC1=O)OCC1c2ccccc2-c2ccccc21`?
MOR-DOR inv ag: -154.0; HTR5A ag: -1.1; OPRM1-OPRD1 ag: 28.6*; HTR5A inv ag: -6.7; MOR-DOR ag conf: 35.2*; HTR5A ag counter: 4.3

Results for OCC1(CCc2ccccc2)CCN(Cc2ccccc2Cl)CC1 ?
MOR-DOR inv ag: -259.5; HTR5A ag: -4.1; OPRM1-OPRD1 ag: 54.8*; HTR5A inv ag: 10.6; MOR-DOR ag conf: 85.7*; HTR5A ag counter: 2.4

How did Cc1ccc(CNC(=O)/C=C/c2c(Cl)cccc2Cl)cc1 do in these assays?
MOR-DOR inv ag: -1.8; HTR5A ag: 1.5; OPRM1-OPRD1 ag: 0.3; HTR5A inv ag: -5.2

How did COc1cc(NC(=O)c2cccc(C)c2)ccc1NC(=O)c1cc2ccccc2o1 do in these assays?
MOR-DOR inv ag: -167.0; HTR5A ag: 1.0; OPRM1-OPRD1 ag: 30.1*; HTR5A inv ag: -3.9; MOR-DOR ag conf: 48.6*; HTR5A ag counter: 5.6

How did CC1(C)Cc2cccc(OCC(=O)Nc3ccc(OCC(N)=O)cc3)c2O1 do in these assays?
MOR-DOR inv ag: 7.2; HTR5A ag: 9.9; OPRM1-OPRD1 ag: -1.5; HTR5A inv ag: -25.6

How did C#CCn1cc(/C=N/Nc2nc3ccccc3[nH]2)c2ccccc21 do in these assays?
MOR-DOR inv ag: -226.2; HTR5A ag: -2.6; OPRM1-OPRD1 ag: 33.4*; HTR5A inv ag: 7.8; MOR-DOR ag conf: 0.7; HTR5A ag counter: 3.7

What do the screens show for `Cc1cn(C2CCCCC2)c(=O)n(-c2ccccc2)c1=O`?
MOR-DOR inv ag: 3.7; HTR5A ag: 5.2; OPRM1-OPRD1 ag: -0.7; HTR5A inv ag: -20.1

Results for CCOC(=O)c1c(C)[nH]c(C(=O)OC/C(O)=C(\C#N)c2nc3ccccc3[nH]2)c1C ?
MOR-DOR inv ag: -195.7; HTR5A ag: 9.9*; OPRM1-OPRD1 ag: 32.3*; HTR5A inv ag: -18.6; MOR-DOR ag conf: 41.0*; HTR5A ag counter: 5.4

What do the screens show for `C=CCn1c(SCC(=O)Nc2ccc(OC)cc2)nnc1-c1cnccn1`?
MOR-DOR inv ag: 14.9; HTR5A ag: 5.0; OPRM1-OPRD1 ag: -3.0; HTR5A inv ag: 8.1

Results for CN(CC(=O)Nc1ccc(F)c(F)c1F)C(=O)c1ccc2c(c1)NC(=O)CS2 ?
MOR-DOR inv ag: -4.1; HTR5A ag: 10.9; OPRM1-OPRD1 ag: 1.0; HTR5A inv ag: -26.5

What do the screens show for `COc1ccc(C(=O)OCC(=O)N(C)C2CCS(=O)(=O)C2)cc1Br` (centres undefined)?
MOR-DOR inv ag: -297.7; HTR5A ag: -1.6; OPRM1-OPRD1 ag: 75.6*; HTR5A inv ag: 10.2; MOR-DOR ag conf: -1.2; HTR5A ag counter: -0.4

Results for CCOC(=O)C1(Cc2ccccc2)CCN(Cc2cccn2-c2cccnc2)CC1 ?
MOR-DOR inv ag: -217.7; HTR5A ag: 0.1; OPRM1-OPRD1 ag: 41.1*; HTR5A inv ag: -0.4; MOR-DOR ag conf: 54.9*; HTR5A ag counter: -2.1

How did CSc1ccccc1NC(=O)Nc1ccc(Cl)cc1 do in these assays?
MOR-DOR inv ag: -146.7; HTR5A ag: 8.6; OPRM1-OPRD1 ag: 25.7*; HTR5A inv ag: -17.2; MOR-DOR ag conf: 13.8; HTR5A ag counter: 2.9

What do the screens show for `O=C1CCc2cc(NS(=O)(=O)c3ccc([N+](=O)[O-])cc3)cc3c2N1CCC3`?
MOR-DOR inv ag: -27.5; HTR5A ag: 1.5; OPRM1-OPRD1 ag: 4.3; HTR5A inv ag: -4.6

Results for COc1cc(/C=N/Nc2ccc([N+](=O)[O-])cc2S(=O)(=O)N2CCOCC2)cc(OC)c1OC ?
MOR-DOR inv ag: 13.4; HTR5A ag: 1.5; OPRM1-OPRD1 ag: -2.5; HTR5A inv ag: -1.8
